About 83,000 compounds went through this panel and 20% of them were active in at least one assay; those are over-represented in the sample as a whole.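 A percent growth of 40 corresponds to 60% growth inhibition; 0 means no net growth; -100 means all cells died. Active threshold: below 10.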 Unmarked numbers belong to inactive results. Activity calls are given as the source filed them.

The values that follow come from PubChem BioAssay (NCI).

Some test systems named below: NCI-H23 lung; NCI-H226 lung; NCI-H322M lung; HOP-62 NSCLC; NCI-H460 lung; HOP-92 NSCLC; NCI-H522 lung; A549/ATCC NSCLC; 786-0 renal; COLO 205 colon; DU-145 prostate; K-562 leukemia; MALME-3M melanoma; MDA-MB-231 breast; RXF 393 renal; SF-268 CNS; SF-295 CNS; SF-539 CNS; UACC-257 melanoma; M14 melanoma.
Assay in all cases: NCI-60 one-dose screen, 48 h (100 = growth as untreated, 0 = no growth, -100 = all killed)
What all share (details): 10 µM unless noted

Turning to `COc1ccc(-c2ncnc3c2ncn3CC#CCCl)cc1`, the growth in the assay with NCI-H23 lung was 59.1%; in the assay on NCI-H226 lung it was 56.5%; in the assay with NCI-H322M lung, 92%; in the assay on HOP-62 NSCLC it was 77.5%; in the assay on NCI-H460 lung, 67.8%; in the assay with HOP-92 NSCLC, 9.39% (active). The growth in the assay on NCI-H522 lung is 49%; with A549/ATCC NSCLC, 60.1%; in the assay on 786-0 renal it was 36.4%; in the assay with COLO 205 colon, 80%; in the assay on DU-145 prostate it was 87.6%; in the assay with K-562 leukemia, 58.3%. The growth with MALME-3M melanoma was 20.2%; in the assay on MDA-MB-231 breast, 70.1%; in the assay with RXF 393 renal, 29.7%; in the assay with SF-268 CNS, 62.9%; with SF-295 CNS, 95.3%; with SF-539 CNS it was 92.3%. The growth is 59.5% with UACC-257 melanoma and 70.1% in the assay with M14 melanoma.

For `O=C1NC(=O)C(c2ccccc2)(c2ccccc2)N1Cc1cn(-c2c3ccccc3nc3ccccc23)nn1`, the growth in the assay on NCI-H23 lung is 85.5%; with NCI-H226 lung, 99.5%; in the assay on NCI-H322M lung it was 92.9%; in the assay on HOP-62 NSCLC, 87.5%; in the assay with NCI-H460 lung, 74.1%; in the assay on HOP-92 NSCLC it was 67.3%. Besides, the growth was 15.9% in the assay with NCI-H522 lung; 78.2% with A549/ATCC NSCLC; 87.3% with 786-0 renal; 107% with COLO 205 colon; 91.2% in the assay on DU-145 prostate; 39.2% with K-562 leukemia. Also, the growth with MALME-3M melanoma is 104%; with MDA-MB-231 breast, 73.1%; in the assay with RXF 393 renal, 85.6%; in the assay on SF-268 CNS, 89.3%; with SF-295 CNS, 99%; in the assay with SF-539 CNS, 98.5%. For the same compound, the growth is 89.1% in the assay on UACC-257 melanoma and 96.2% in the assay on M14 melanoma.

In the case of `O=c1c2cc(F)ccc2sc2c(N3CCNCC3)nc3ccc(F)cc3c12`, the growth with NCI-H23 lung is 61.3%; in the assay with NCI-H226 lung, 83.8%; in the assay on NCI-H322M lung, 55.4%; in the assay with HOP-62 NSCLC it was 57.5%; in the assay on NCI-H460 lung, -88.4% (active); with HOP-92 NSCLC, 7.38% (active). Further, the growth with NCI-H522 lung is 8.28% (active); with A549/ATCC NSCLC, 13.2%; in the assay on 786-0 renal, 60.5%; in the assay on COLO 205 colon, -51.9% (active); in the assay on DU-145 prostate, -84.7% (active); in the assay with K-562 leukemia it was -37.8% (active). Moreover, the growth in the assay with MALME-3M melanoma is 82.6%; in the assay on MDA-MB-231 breast, -76.4% (active); with RXF 393 renal, 50.9%; in the assay on SF-268 CNS, 48.3%; in the assay with SF-295 CNS, 77.8%; with SF-539 CNS, -89.4% (active). Moreover, the growth in the assay on UACC-257 melanoma is 96.3%; with M14 melanoma, -62% (active).

Regarding `Cc1ccc(NC2=C(Cl)C(=O)c3nc(C)ccc3C2=O)cc1`, the growth was -30.5% (active) in the assay on NCI-H23 lung; 38.1% in the assay on NCI-H226 lung; 55.7% in the assay on NCI-H322M lung; 75.2% in the assay on HOP-62 NSCLC; 9.01% (active) with NCI-H460 lung; -71% (active) in the assay with HOP-92 NSCLC. The growth in the assay on NCI-H522 lung is -25.7% (active); with A549/ATCC NSCLC, 54.6%; in the assay on 786-0 renal, 21.6%; in the assay with COLO 205 colon, 106%; in the assay with DU-145 prostate, -62.2% (active); in the assay with K-562 leukemia it was 6.64% (active). Besides, the growth was -37.4% (active) in the assay with MALME-3M melanoma; -80.3% (active) in the assay on MDA-MB-231 breast; -57.2% (active) in the assay on RXF 393 renal; 66.8% with SF-268 CNS; 62.1% in the assay on SF-295 CNS; -85.6% (active) in the assay with SF-539 CNS. In addition, the growth with UACC-257 melanoma was -73.8% (active); in the assay on M14 melanoma, 29.1%.

Consider `COc1nc2ccc(C)cc2cc1-c1nc2c(cnn2-c2ccccc2)c(=O)[nH]1`, for which the growth with NCI-H23 lung was 80.5%; with NCI-H226 lung, 92%; with NCI-H322M lung, 95.9%; in the assay on HOP-62 NSCLC it was 70.9%; with NCI-H460 lung it was 80.3%; with HOP-92 NSCLC, 78.9%. Besides, the growth in the assay on NCI-H522 lung is 56.5%; in the assay with A549/ATCC NSCLC, 84.3%; in the assay on 786-0 renal, 95.3%; in the assay with COLO 205 colon, 86.3%; in the assay with DU-145 prostate it was 97.2%; in the assay on K-562 leukemia, 34.8%. Moreover, the growth was 126% in the assay on MALME-3M melanoma; 103% in the assay with MDA-MB-231 breast; 89.4% with RXF 393 renal; 93.8% in the assay on SF-268 CNS; 90.9% in the assay with SF-295 CNS; 99.9% with SF-539 CNS. Further, the growth in the assay with UACC-257 melanoma is 86.4%; with M14 melanoma, 71%.

In the case of `CC[C@H](C)C(=O)O[C@H]1CCC=C2C=C[C@H](C)[C@H](CC[C@@H]3CC=CC(=O)O3)[C@H]21`, the growth in the assay with NCI-H23 lung is 96.5%; with NCI-H226 lung, 107%; with NCI-H322M lung, 95.9%; with HOP-62 NSCLC, 99.6%; with NCI-H460 lung, 99%; in the assay on HOP-92 NSCLC it was 42%. Also, the growth with NCI-H522 lung is 56.2%; with A549/ATCC NSCLC, 85.6%; in the assay on 786-0 renal, 95.5%; in the assay on COLO 205 colon, 103%; in the assay with DU-145 prostate, 88.7%; in the assay on K-562 leukemia it was 46.4%. The growth with MALME-3M melanoma is 92.5%; in the assay with MDA-MB-231 breast, 97.6%; with RXF 393 renal, 96.6%; in the assay on SF-268 CNS, 99.2%; with SF-295 CNS it was 115%; with SF-539 CNS, 80.5%. Further, the growth in the assay with UACC-257 melanoma is 77.8%; in the assay on M14 melanoma, 76.4%.

`C=C(C)C1CCC2(C)OC2C1` (stereo not given): the growth is 111% with NCI-H23 lung; 98.8% in the assay on NCI-H226 lung; 94.9% in the assay on NCI-H322M lung; 94.6% in the assay with HOP-62 NSCLC; 103% in the assay with NCI-H460 lung; 117% in the assay with HOP-92 NSCLC. The growth in the assay with NCI-H522 lung was 105%; with A549/ATCC NSCLC, 127%; in the assay on 786-0 renal, 98.7%; with COLO 205 colon, 142%; in the assay with DU-145 prostate, 122%; with K-562 leukemia it was 135%. The growth with MALME-3M melanoma was 95.7%; in the assay with MDA-MB-231 breast, 102%; with RXF 393 renal, 204%; in the assay on SF-268 CNS, 115%; with SF-295 CNS, 96.7%; with SF-539 CNS, 103%. The growth was 132% in the assay with UACC-257 melanoma and 108% with M14 melanoma.

Take `COc1cc(CCC[P+](c2ccccc2)(c2ccccc2)c2ccccc2)c(OC)c2c1OCO2`: the growth in the assay on NCI-H23 lung is 19.3%; with NCI-H226 lung it was 55.3%; with NCI-H322M lung, 85.3%; in the assay on HOP-62 NSCLC, 18.9%; in the assay with NCI-H460 lung, 31.8%; in the assay with HOP-92 NSCLC it was 11.3%. For the same compound, the growth with NCI-H522 lung was 6.02% (active); in the assay on A549/ATCC NSCLC it was 43.7%; with 786-0 renal it was 31.2%; in the assay on COLO 205 colon, -35.6% (active); in the assay with DU-145 prostate, 28.5%; in the assay on K-562 leukemia, 14.4%. For the same compound, the growth is 3.07% (active) in the assay with MALME-3M melanoma; -0.787% (active) with MDA-MB-231 breast; 64.3% in the assay with RXF 393 renal; 13% with SF-268 CNS; 66.9% in the assay on SF-295 CNS; 46.9% with SF-539 CNS. Also, the growth in the assay on UACC-257 melanoma is 5.75% (active); in the assay on M14 melanoma, 17.4%.
